# Screening results deposited in PubChem by National Center for Advancing Translational Sciences (NCATS).
# Only a selection was taken, and hits are over-represented in it overall.
# Pf Dd2 inh = qHTS Primary assay for Inhibitors of Plasmodium falciparum Dd2 growth in vitro; P. falciparum Dd2 growth, SYBR Green, 72 h; Potency, µM (titrated, usually from 28.9 µM), for the others: at the highest dose activity, negative = inhibition, most hits filed as inhibitors; 4.3% of 120,000 active; AID 1347417, 2020; active = well fitted inhibition curve with a large enough effect;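 also: plate controls were DMSO vehicle for no effect and reference drug for full effect; nearly all actives have a fitted effect of over 65% in size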
#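 Infected erythrocytes (Dd2, 0.3% parasitemia, 2.5% hematocrit final) are added to compound in RPMI-1640/Albumax II medium, grown 72 h at 37C in low oxygen, then lysed with saponin/Triton-X containing SYBR Green and read by fluorescence.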
# * = called active by the depositor; i = inactive; [ ] = dose if it differs, or a comment. Potency is read from the fitted curve at half-maximal effect.
SMILES,Pf Dd2 inh
CN1CCN(CC2(N)CCCCC2)CC1,i
CCN(CC)C[C@H]1CN2CC[C@H]1C[C@@H]2CNS(=O)(=O)c1ccccc1,i
COc1ccc(-c2ccc3ncc(Nc4cccnc4OC)n3n2)cc1OC,-6.4%[44.1 µM]
O=C(Cn1nc(-c2ccc(Cl)cc2)c2ccccc2c1=O)Nc1cccc(C(F)(F)F)c1,16.1%
CN(CC[C@H]1CN(C(=O)NC2CCCCC2)CC[C@H]1CC(=O)O)c1ccccc1,i
CN1CCN(c2nc3c(c(=O)[nH]2)CCN(Cc2ccccc2Br)CC3)CC1,i[5.79 µM]
CCOc1ccc(C(=O)N2CCc3nc(OCCOC)ccc3C2)cc1OCC,-1.3%
COc1ccc(NC(=O)Cc2c[nH]c3ncc(-c4ccccc4)cc23)cc1,-20.5%[44.1 µM]
NC(=O)c1nc(Nc2ccccc2)sc1NC(=O)c1c(F)cccc1F,52.7%
NCCN1C(=O)CC[C@H]2CN(C(=O)C3(c4ccccc4)CC3)CC[C@H]21,1.6%
O=C(NCc1cc(-c2ccccc2)n[nH]1)[C@H]1CCC[C@H](O)C1,-2.6%
Cc1ccccc1-c1cnc2[nH]cc(CC(=O)NC(C)C)c2c1,-4.5%[44.1 µM]
Cc1ccccc1-n1cc(CN(C)Cc2nc(-c3ccc(C(F)(F)F)cc3)no2)cn1,-0.2%
COc1cccc(C(=O)N2CC[C@H]3COC(=O)N3c3cc(F)ccc3C2)c1,-4.5%[44.1 µM]
Cc1ccc(Cn2c(SCc3ccc(C(=O)NCCc4ccccc4)cc3)nc3ccncc32)cc1,6.31µM*
Clc1cccc(CN2CC[C@H](c3nc4ccccc4s3)C2)c1,i
Cc1ncsc1CN1CCc2nc(N3CCN(C)CC3)sc2C1,i
COc1ccc(CN2CCC3(C2)C(=NC2CCCCC2)NC(=O)N3c2cccc(OC)c2)cc1 (stereo not given),2.82µM*
COc1cccc(N2C(=O)NC(=NC3CCCCC3)C23CCN(CC2CCCCC2)C3)c1 (stereo not given),-0.7%
C#CCNC(=O)c1nc(-c2cccnc2)c2cnccn12,i
Cc1ccc(CCNC(=O)c2ccc3c(c2)N(Cc2ccc(F)cc2)CCS3)cc1,10.2%
Cc1ccc(CC2CCOC3(CCN(C(=O)c4cccc(C#N)c4)CC3)C2)cc1 (stereo not given),i
COc1ccccc1NC(=O)CN1CCN(CC(=O)Nc2ccc(F)c(F)c2)CC1,-21.9%
Cc1noc(C)c1Cc1ccc(C(=O)N2[C@H]3CC[C@@H]2c2cnc(-c4ccccc4)nc2C3)o1,0.631µM*
Cc1ccc(NC(=O)NCC2CCOCC2)c(Cl)c1,3.7%
SMILES,Pf Dd2 inh
Cc1ccc(NC(=O)C2CCN(S(=O)(=O)c3c(C)noc3C)CC2)cc1C,-9.3%
Cc1ccc(CNC(=O)c2cc3cn(C(C)C)cc3s2)cc1,-10.6%
NCCC(=O)N1CCC(n2nccc2NC(=O)c2cccc(F)c2)CC1,-9.1%
COc1cc2c(cc1OC1CCCC1)NC(=O)C21CCN(Cc2ccncc2)CC1,-3.9%[44.1 µM]
CC(C)NC(=O)N(C1CC1)C1CCOC2(CCN(C(=O)NCc3ccccc3)CC2)C1 (stereo not given),9.5%
CC(C)C(=O)N1Cc2ccccc2CC2(CCN(CC3CCNCC3)C2)C1 (stereo not given),1.8%
COc1ccc(S(=O)(=O)N2CCC3(CC2)CC(N(C)Cc2ccccc2)CCO3)cc1 (stereo not given),11.2µM*
COc1ccc(CNC(=O)c2cnn(-c3ccc(OC)cc3)c2C2CCN(C(=O)OC(C)(C)C)CC2)cc1,-22.6%
CCN1C(=O)COC[C@@H]1[C@H](O)c1ccc(NC(=O)c2cccnc2)cc1,8.0%[44.1 µM]
COc1cc2c(cc1OCC1CC1)NC(=O)C21CCN(c2ncc(F)cn2)CC1,i
Cc1ccc(-c2cnc(C3CC3)o2)cc1S(=O)(=O)Nc1cccc(C#N)c1,-2.7%
CC[C@H]1CN2CC[C@H]1C[C@@H]2CNC(=O)Nc1ccc(Br)cc1,-18.6%[44.1 µM]
COc1cc2c(cc1Oc1ccccc1)NC(=O)C21CCN(c2ncccn2)CC1,-5.8%[44.1 µM]
CC(C)C(Oc1ccccc1)C(=O)N1CCc2c(ncnc2N(C)C)C1 (stereo not given),-23.4%
CC(C)C1=NOC2(CCN([S+](=O)([O-])c3ccccc3)C2)C1 (stereo not given),12.9%
C#CCNC(=O)c1nc(-c2cccc(C(F)(F)F)c2)c2cnccn12,3.55µM*
CC(C)N(Cc1ccccc1)C(=O)c1cc2ccc3cccnc3c2[nH]1,12.6µM*
CC1=NOC2(CCN(Cc3ccc(N(C)C)cc3)CC2)C1,10µM*
O=C(NCc1ccc2c(c1)OCO2)c1nc(-c2cccnc2)c2cnccn12,i
O=C(Nc1cccc(C(F)(F)F)c1)c1nc2c(o1)CCN(Cc1cccs1)CC2,i
COc1cccc(N2C(=O)NC(=NC3CCCCC3)C23CCCN(Cc2ccsc2)C3)c1 (stereo not given),11.2µM*
O=C(c1ccc(F)c(F)c1)N1CCC2(CC1)NC(=O)N(Cc1ccccc1)C2=O,-8.1%
CC(c1n[nH]c(=O)n1CCc1ccccc1F)n1cccn1 (stereo not given),7.7%
COc1ccc(-c2cc([C@H]3CN4CC[C@H]3C[C@@H]4CNC(=O)C(C)(C)C)n(C)n2)cc1OC,i
CCCCc1ccc(NC(=O)Cn2c(C)cc3nc4n(c(=O)c32)CCCCC4)cc1,-9.4%
SMILES,Pf Dd2 inh
CS(=O)(=O)N1CCC2(CC1)CN(Cc1ccc(O)cc1)Cc1ccccc1O2,4.8%
CNC(=O)[C@@H](c1ccccc1)N1CCC[C@H]1C(=O)N1CCC[C@@H]1COC,4.2%[44.1 µM]
Cc1noc(-c2cn(C3CCN(C(=O)c4cc5ccccc5[nH]4)CC3)nn2)n1,i
O=C1NC(=NC2CCCC2)C2(CCN([S+](=O)([O-])c3cccc(C(F)(F)F)c3)C2)N1c1cc(F)cc(F)c1 (stereo not given),14.2%
Cn1nc(-c2ccc(F)cc2)cc1[C@H]1CN2CC[C@H]1C[C@@H]2CNC(=O)c1cccs1,12.6µM*
N#Cc1cccc(C(=O)N2CCCN(C(=O)C3CC3)C(c3ccccc3)CC(=O)NCC2)c1 (stereo not given),-11.3%
CCOc1ccc(CCNC(=O)CCc2c(C)nc3c(c(C)nn3-c3ccccc3)c2C)cc1OCC,7.94µM*
Cc1cc(C)n(CCC(=O)NCc2cccnc2Oc2ccccc2F)n1,-10.6%
CCOC(=O)C(C)N1CCOc2c(O)cc(-c3cccc(Cl)c3)cc2C1 (stereo not given),11.2µM*
O=C(Nc1cc(Cl)cc(Cl)c1)c1ccc(F)c(S(=O)(=O)N2CCCC2)c1,-15.8%
O=C(c1ccncc1)N1CCC(Oc2ccc(-c3noc(-c4ccccc4)n3)cc2)C1 (stereo not given),-4.0%[5.79 µM]
CCOc1ccc(C(O)Cn2ccn3nc(-c4ccccc4C)cc3c2=O)cc1 (stereo not given),12.6µM*
Cc1cccc(-c2nc3c4ccccc4nc(NCc4ccc(Cl)cc4)n3n2)c1,-15.7%
CCN(CC)S(=O)(=O)c1ccc(NC(=O)c2cc3ccc4cccnc4c3[nH]2)cc1,11.2µM*
Cc1cn2nc(C(=O)NCCc3ccccc3)cc2c(N2CCCC2)n1,i
O=c1cc(N2CCOCC2)oc2c(-c3ccccc3)nccc12,-17.9%[44.1 µM]
CC(C)c1ccc(NC(=O)OC[C@H]2C[C@@H]3CCN2C[C@@H]3c2cc(C3CCCCC3)nn2C)cc1,-23.2%
Cc1cc(C)n(CC(=O)N[C@@H]2CN(Cc3ccccc3)C[C@H]2CN(C)C)c(=O)n1,28.7%
